# Experimental data taken from PubChem BioAssay (NCI).
# Where “and” joins values, the source holds several entries; their conditions need not be identical. Equal values may be shown once. This is part of a sample that, as a whole, favours compounds with a hit. Of some 83,000 tested, about 20% had one in any assay.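 Note: values are percent growth. 100 is the growth of untreated cells, values between 100 and 0 indicate rising inhibition; between -100 and 0 indicates cell death.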 Values without a mark were called inactive. Calls of active or inactive are those of the source. The calls were made as follows: active = growth percent below 10; inactive = the rest.
# Test system: MDA-MB-468 breast
# Experiment: NCI-60 one-dose screen, 48 h (100 = growth as untreated, 0 = no growth, -100 = all killed)
# Settings: 10 µM unless noted
row,SMILES,growth
1,Cc1cccc(NC(=O)c2sc3nc4c(cc3c2N)CCCC4)c1,24.7%
2,Cc1ccc(C)n1/C=C/n1c(C)ccc1C,95.1%
3,c1ccc(Cc2cccc[n+]2C(c2ccccc2)c2ccccc2)cc1,-6.43% (active)
4,COc1ccc(-c2c(N)noc2-c2cc(OC)c3c(c2)OCCO3)cc1,-1.87% (active)
5,c1cc(N2CCCC2)c2nc(-c3[nH]ncc3Nc3ncnc4[nH]ccc34)[nH]c2c1,-76.2% (active)
6,Nc1ccc2c3c(cccc13)-c1ccccc1-2,88.6%
7,O=C(O)/C(=C\c1ccc(Cl)cc1)c1ccc(Cl)cc1,78.9%
8,COc1cc(-c2nn(C(=O)NCCN3CCN(C)CC3)cc2-c2ccncc2)ccc1Cl,60.9%
9,Oc1ccc(CSc2nnc(-c3ccccc3)o2)c2cccnc12,22.9%
10,CN1CCc2c(Sc3ccc(C(=O)NO)cc3)c3ccccc3n2C1,21%
11,Cc1ccc2c(n1)C(=O)C(Br)=C(C1CCCC1)C2=O,95.2%
12,CC(=O)OCCCCN1C=C/C(=C\C(=O)n2ccc3ccccc32)c2ccccc21,98.4%
13,CC(=O)O[C@H]1CC[C@@]2(C)[C@@H](CC[C@@H]3[C@@H]2CC[C@@]2(C)[C@H]3CC[C@]2(O)C(C)=O)C1,94.1%
14,CN(C)c1ccc(C(c2ccc(O)cc2)c2ccc(N(C)C)cc2)cc1,1.1% (active)
15,Cc1cc2cn3c4cccnc4[nH]c(=O)c3c2cc1C,37.2%
16,O=c1c2cccc(F)c2sc2c(N3CCNCC3)nc3ccccc3c12,37.2%
17,O=c1[nH]cnc2c1ncn2C1OC(CO)C(O)C1O (stereo unspecified),123% and 113% and 111%
18,COc1ccc(-c2nn(-c3ccccc3)cc2/C=C/C(=O)c2ccc(NC(=O)CCCCCCC(=O)NO)cc2)cc1,92.8%
19,CN(C)Cc1ccc(C(=O)Nc2ccc3ncnc(Nc4ccc(Oc5cccc(F)c5)c(Cl)c4)c3c2)cc1,-63% (active)
20,CC/C=C\C[C@H]1C/C=C2/C(=O)C=C[C@@H]2C/C=C\CCCC(=O)O1,-33.6% (active)
21,C=CCCC(=O)N1C=CC(=O)[C@H](O)[C@@H]1/C=C/c1ccccc1,4.99% [100 µM] (active)
22,Cc1ccc(-c2nc3nc(-c4ccccc4)nc(N4CCNCC4)c3o2)cc1,-87.2% (active)
23,N#C/C(=C/c1c(O)ccc2ccccc12)C(N)=O,97.3%
24,O=C1CC(c2cccc(-c3cccnc3)c2)=Nc2ccc(Br)cc2N1,10.5%
25,O=CN1N=C(c2ccc(Cl)cc2)CC1c1cccc(Nc2ccnc3cc(C(F)(F)F)ccc23)c1 (stereo unspecified),32.9%
26,CCC(C)Nc1ccc(N)cc1 (stereo unspecified),-30.9% (active)
